HttQ103 aggreg: reduces HttQ103-GFP aggregates in PC12 cells; PC12 HttQ103-GFP aggregates, Acumen cytometry, 40 h; Potency, µM (highest dose often 46.1 µM), usual class: inhibitors; 220,000 compounds, 1.1% hits; AID 1688; also: nearly all actives have a fitted effect of over 60% in size
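Steps: seed 1500 PC12 HTTQ103-GFP cells/well; add tebufenozide, 100 nM final; add compound titration; add ATPLite reagent; quantify GFP aggregates by laser scanning cytometry.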
HTT cytoprotect: protects HTT-Q103 PC12 cells, measured by ATP; Potency, µM (top dose mostly 56.4 µM), actives largely listed as activators; AID 1471; 230,000 compounds, 0.14% hits; PC12 HTT-Q103 induced, cytoprotection, ATP luminescence, 40 h; also: nearly all actives have a fitted effect of over 45% in size
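Compounds added alongside 100 nM tebufenozide, which induces toxic Q103 huntingtin exon 1-GFP in stable PC12 cells; surviving cells quantified by luminescent ATP measurement. Medium: phenol red-free DMEM, 5% equine and 5% calf serum.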
PNC assembly inh: inhibitors of perinucleolar compartment assembly; 140,000 compounds, 3.1% hits; activity change (PNC), negative = inhibition, % at 10 µM; PC3M PTB-GFP, PNC prevalence imaging, 16 h; hits give low values;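 active = readout at or below -70, meaning at least 70% loss of cells showing the perinucleolar compartment, a nuclear body marking cancer cells; inconclusive = readout between -30 and a set limit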
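Compounds are pinned in duplicate onto adhered PC3M cells stably expressing GFP-tagged PTB and incubated 16 h at 37 C. Cells are then fixed, nuclei stained with Hoechst, and PNC-positive cells counted.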
A number is an active result; - = inactive; ? = inconclusive; . = no result shown; [ ] = another dose, or the depositor's remark. Many of the other results were omitted from the sample, so hits are more common in it than they were. Unless noted, calls follow the shape of the dose curve; as a rule, active = well fitted curve in the direction sought with a large enough effect; inconclusive = small, poorly fitted or top-dose-only effect, or another doubt; inactive = no such curve, though single readings can be large; an effect the other way counts as inactive or inconclusive.

SMILES | HttQ103 aggreg | HTT cytoprotect | PNC assembly inh
Cc1ccc(CN2C(=O)CCC2C(=O)NCC2CCCO2)cc1 (centres undefined) | - | -[10 µM] | ?
O=C(O)C1CCN(C(=O)COc2ccc3c4c(c(=O)oc3c2)CCC4)CC1 | - | - | -
Cc1ccc([N+](=O)[O-])cc1S(=O)(=O)N(C(=O)c1ccncc1)c1ccc2oc3c(c2c1)CCCC3 | 17.8µM | -[10 µM] | -
CC1(C)Oc2ccccc2OC1(O)c1ccc2ccccc2n1 (centres undefined) | ? | . | -113.4
O=S(=O)(c1ccccc1)N1CCC[C@@]2(CCN(Cc3ccccc3)C2)C1 | . | - | .
CCOC(=O)C1=C(C)NC(=O)NC1c1ccc(OCC(=O)OC)c(OC)c1 (centres undefined) | - | - | -
CCCNC(=O)Cn1c(=O)/c(=C\c2ccc(-c3ccc([N+](=O)[O-])cc3)o2)s/c1=C\C(=O)C(C)(C)C | 14µM | -[10 µM] | ?
CCN(CC)CC#CC(C)OCOCC#CCOC (centres undefined) | - | - | -
CS(=O)(=O)N(CC(=O)N1CCN(c2ccccc2F)CC1)C1CCCCC1 | - | - | -88.0
CC(=O)c1c(N2CCN(Cc3ccccc3)CC2)[nH]c(-c2ccccc2)nc1=S | - | -[10 µM] | -
Nc1ncnc(NCc2ccc(F)cc2)c1[N+](=O)[O-] | ? | -[10 µM] | .
O=C(/C(=C/c1ccc(Cl)cc1)c1nc2ccccc2[nH]1)c1cccs1 | 5.01µM | - | -
O=C(c1ccc(C(=O)N2CCCc3ccccc32)nc1)N1CCCc2ccccc21 | - | - | -100
Clc1ccc(COc2ccccc2-c2ccnc3ncnn23)cc1 | - | -[10 µM] | .
CCCCn1c(O)c(/C=C2\C=NN=C2c2ccccc2)sc1=S | - | -[10 µM] | -
Cc1ccc(C(=O)ONc2ccc(N=O)cc2)cc1 | - | -[10 µM] | -117
CCCc1nnc(NC(=O)CCC(=O)N2CCN(c3nc(C)cc(C)n3)CC2)s1 | -[9.22 µM] | -[10 µM] | .
CC(=O)Nc1ccc(C(=O)CSc2nnc(Cn3nnc4ccccc43)n2C)cc1 | - | - | -
Cc1cc(NC(=O)Nc2cccc(Cl)c2)n(-c2ccccc2)n1 | -[9.22 µM] | -[10 µM] | .
Cc1cc(C(F)(F)F)nn1Cc1n[nH]c(=S)n1-c1ccc(Cl)cc1 | - | - | -
CNC(=O)c1ccc(OCc2ccccc2)c(OC)c1 | - | - | -107
Cc1cc(Br)c(NC(=O)CN(C)CCOc2ccccc2)c(Br)c1 | - | - | .
COc1ccc(OCC(=O)N/N=C\c2ccco2)cc1 | -[9.22 µM] | -[10 µM] | .
CC[n+]1c(/C=C/N(C)c2ccccc2)oc2ccc(Cl)cc21 | - | -[10 µM] | -
C=CCn1c(O)c(N=O)c2cc(C)ccc21 | -[9.22 µM] | -[10 µM] | .
SMILES | HttQ103 aggreg | HTT cytoprotect | PNC assembly inh
CC(=O)N/C(=C\c1ccc(F)cc1)C(=O)NC(Cc1c[nH]c2ccccc12)C(=O)O (centres undefined) | - | -[10 µM] | -
C/C(=N\NC(=S)NC1CCCCC1)c1ccccc1 | - | -[10 µM] | -100
N#C/C(=N\Nc1cccc2ccccc12)c1nnc2n1CCCCC2 | - | -[10 µM] | -113
O=S(=O)(c1ccc(N2CCOCC2)cc1)N1CCOCC1 | - | - | -
CCOc1ccc(-n2c(-c3ccc(Br)cc3)c[n+]3c2CCCCC3)cc1 | ? | - | .
C[C@@H](C(=O)Nc1nc(-c2ccccn2)cs1)N1C(=O)C2CCCCC2C1=O (some centres undefined) | ? | - | -
CC(=O)c1cc(C#N)c(Oc2cc(C)cc(C)c2)nc1C | - | - | -114
CCOC(=O)c1c(C)oc2cc(Br)c(OC)cc12 | - | - | -
Cc1ccc(NC(=S)NN2CCOCC2)c(C)c1 | - | - | -
O=C(NNC(=O)c1ccccc1Br)c1ccc(Cl)cc1 | - | - | -
COC(=O)C1=C(N)Oc2cc(C)n(C)c(=O)c2C1c1ccc(Cl)cc1 (centres undefined) | 11µM | -[0.074 µM] | -
C=CCNC(=O)c1onc(CSc2ccncc2)c1C(=O)NCC=C | -[9.22 µM] | -[10 µM] | .
Cc1cc(C)nc(SCC(=O)N/N=C/c2cccn2-c2ccc(O)cc2)n1 | - | - | ?
Cc1nc(C)n(CC(O)COc2ccc3cc(Br)ccc3c2)n1 (centres undefined) | 13µM | - | -
COc1ccc(NS(=O)(=O)Cc2ccccc2)cc1OC | - | - | -
Cn1c(=N)c(S(=O)(=O)c2ccccc2)cc2c(=O)n3ccccc3nc21 | 3.2µM | - | -
COC(=O)c1ccc(NC(=O)c2ccccc2CC[N+](=O)[O-])cc1 | - | - | .
C=CCn1c(COc2ccc(Cl)cc2)nnc1SCC(=O)c1c(N)n(C)c(=O)n(C)c1=O | - | . | .
Cc1ccc(SCC(=O)c2c(C)nc3ccccn23)cc1 | 14µM | - | .
CN(Cc1ccccc1)c1nc(-c2ccc([N+](=O)[O-])cc2)nc2ccccc12 | - | - | -98
CCC(C)(C(=O)NC1CCCCC1)N(C)C(=O)c1ccccn1 (centres undefined) | - | - | -105.8
Cc1noc(C)c1COc1ccc(C(=O)OCc2nnc(-c3ccc(Cl)cc3)o2)cc1 | - | - | -83.6
Cc1ccc(NC(=O)N2CCc3ccccc32)cc1C | - | . | .
COc1ccc(NC(=O)c2cc(S(=O)(=O)N3CCCC3)oc2C)cc1 | -[9.22 µM] | -[10 µM] | .
Cc1cc(Nc2ccccc2)n(-c2cccc(Cl)c2)n1 | ? | - | -95.6
SMILES | HttQ103 aggreg | HTT cytoprotect | PNC assembly inh
CCOC(=O)NC(=O)CSc1nc(C)cc(C(F)(F)F)c1C#N | 10µM | - | -
CCc1ccc(OCC(=O)N(C)CCC#N)c(Br)c1 | - | - | -91.2
O=C(CSc1cccc2cccnc12)OCC(=O)c1ccccc1 | - | - | -
O=C(Oc1ccc2c(c1)OCO2)c1ccc(F)cc1Cl | -[9.22 µM] | -[10 µM] | -109
COc1ccccc1C1C2CCCCC2(O)CCN1CC(=O)Nc1ccccc1 (centres undefined) | ? | -[0.074 µM] | -104
O=C1NC2(CCCCCC2)N=C1c1ccc(F)cc1 | -[9.22 µM] | - | -
COc1ccc(/C=N/n2c(C)cc(C)c(C(N)=O)c2=O)cc1 | -[9.22 µM] | - | -
CCCCOc1cccc(OCCCC)c1C(=O)Nc1cc(C)on1 | - | -[0.074 µM] | -
O=C(COc1ccc(/C=N/NS(=O)(=O)c2ccccc2)cc1)Nc1ccc(F)cc1 | - | - | -
O=C(OCC1OC2C(Oc3nc(=O)ccn32)C1O)c1ccccc1 (centres undefined) | - | -[10 µM] | ?
C/C(=N\NC(=O)c1nn(C)c(C)c1Br)c1cccc(NC(=O)c2ccoc2C)c1 | - | . | -
COc1cccc(/C=N/NC(=O)c2ccc(=O)n(C)c2)c1O | 7.9µM | -[10 µM] | ?
O=C(NC1CCS(=O)(=O)C1)/C(=C/c1ccco1)NC(=O)c1ccccc1 (centres undefined) | 0.178µM | 0.141µM | .
CCOCCCNC(=O)C(c1ccc(Cl)cc1)N(Cc1ccc2c(c1)OCO2)C(=O)CNC(C)=O (centres undefined) | - | - | .
Cc1cccc(C)c1OCC(=O)Nc1cccc(NC(=O)c2ccco2)c1 | - | -[0.074 µM] | -118.9
CC(C)CC(NC(=O)C1CCC(C)CC1)C(=O)NCc1cccnc1 (centres undefined) | - | -[10 µM] | -
O=S(=O)(c1cccc(-c2nnc(-c3ccc(Br)cc3)o2)c1)N1CCCCCC1 | - | - | -
Cc1cc(NC(=O)CCC(=O)NNC(=O)c2ccc(C(C)(C)C)cc2)no1 | - | -[10 µM] | ?
COc1ccc(C(=O)Nn2cnnc2)cc1OC | -[9.22 µM] | -[10 µM] | .
Cc1ccc2nc(SC(C)C(=O)N3CCCCC3)[nH]c2c1 (centres undefined) | - | - | .
O=C(Cc1ccccc1)Nc1cccc(N2C(=O)C=CC2=O)c1 | ? | -[0.074 µM] | ?

Assay outcomes (PubChem)
